This note sets out measurements from PubChem BioAssay AID2240 (Broad Institute, 2010).

The whole screen tested about 37,000 compounds, of which about 100 (0.27%) were called active. The full list was thinned out, with actives kept by preference. Values without a mark were called inactive. No stated cut-off is given here; in the data, active means inhibition above about 85%; inconclusive means no clear call, values can overlap the other calls; inactive means below about 68%.

The assay is described as follows: inhibitors of MITF, primary screen, MITF inhibitor project, cell-based, luminescence (AID 2240).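 Further: human melanocyte line stably carrying TRPM1 promoter luciferase reporter.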 The conditions noted are these: TRPM1 promoter luciferase, 24 h, hits give high values, concentration not given here.
For `CCCN1C(=O)C(NS(=O)(=O)c2ccc(N)cc2)(C(F)(F)F)C(C(=O)OC)=C1C` (stereo unspecified), the inhibition is 5.23%. With `C[C@@H]1CCCCO[C@@H](CN(C)Cc2ccncc2)[C@@H](C)CN([C@H](C)CO)C(=O)c2cc(NS(=O)(=O)c3cccs3)ccc2O1`, the inhibition was -6.77%. With `COc1ccc(NC(=O)N(C)C[C@H]2Oc3ccc(NS(=O)(=O)c4cccs4)cc3C(=O)N([C@@H](C)CO)C[C@H]2C)cc1`, the inhibition is -5.79%. `O=C(NCCN1CCCCC1)Nc1cccc2ccccc12`: the inhibition was 5.31%. For the compound `C[C@@H]1CCCCO[C@H](CN(C)C(=O)C2CCCCC2)[C@@H](C)CN([C@H](C)CO)C(=O)c2cc(NC(=O)C3CCCCC3)ccc2O1`, the inhibition is -0.585%. `O=C(CN1C(=O)COc2ccc(Cl)cc21)Nc1ccc(N2CCOCC2)cc1`: the inhibition is -7.45%. Consider `CC1=C(C(=O)OCc2ccccc2)OC(N)=C(C#N)C1c1ccc(F)cc1` (stereo unspecified), for which the inhibition is -8.27%. For `CNC[C@@H]1Oc2c(NC(=O)Nc3ccc(OC)cc3)cccc2C(=O)N([C@@H](C)CO)C[C@@H]1C`, the inhibition was -2.63%. Then `O=C(CN1CCOCC1)Nc1sc2c(c1C(=O)Nc1ccc(Br)cc1)CCC2`, with 53%; and `C[C@@H]1CN([C@H](C)CO)C(=O)c2cccc(NC(=O)Nc3ccc4c(c3)OCO4)c2O[C@H]1CN(C)C(=O)Nc1ccc(F)cc1`, with 7.91%; and `CCc1ccc2c(c1)c1nc3ccccc3nc1n2CC(=O)OC`, with -10.5%. Turning to `C[C@H]1CN([C@@H](C)CO)C(=O)Cc2cc(NC(=O)NC3CCCCC3)ccc2O[C@H]1CN(C)S(=O)(=O)c1cccs1`, the inhibition is 6.16%.

Take `C[C@H]1CN([C@@H](C)CO)C(=O)c2cc(N(C)C)ccc2O[C@@H]1CN(C)Cc1ccccc1`: the inhibition is -14.1%. In the case of `Cc1noc(C)c1S(=O)(=O)Nc1ccc2c(c1)CC(=O)N([C@H](C)CO)C[C@@H](C)[C@@H](CN(C)C)O2`, the inhibition is -9.62%.

In the case of `CNC[C@H]1Oc2ccc(NC(=O)C3CCCCC3)cc2C(=O)N([C@H](C)CO)C[C@@H]1C`, the inhibition was 4.94%.

In the case of `O=C(CSc1nccc(=O)[nH]1)Nc1ccc([N+](=O)[O-])cc1`, the inhibition was -3.55%. As for `COc1ccc(S(=O)(=O)Nc2ccc3c(c2)CC(=O)N([C@H](C)CO)C[C@H](C)[C@H](CN(C)C(=O)Nc2ccccc2)O3)cc1`, the figure is -16.9%; as for `C[C@H]1CN([C@@H](C)CO)C(=O)Cc2cc(NC(=O)Cc3ccccc3)ccc2O[C@@H]1CN(C)S(=O)(=O)c1ccc(Cl)cc1`, 12.5%; as for `Cc1ccc(S(=O)(=O)N(C)C[C@H]2Oc3c(NS(=O)(=O)c4cccs4)cccc3C(=O)N([C@@H](C)CO)C[C@@H]2C)cc1`, 0.709%. In the case of `CS(=O)(=O)N(CC(=O)Nc1cc(C(F)(F)F)ccc1Cl)c1ccccc1Br`, the inhibition is -1.7%. Turning to `Cc1cc(C(=O)Nc2cccc3c2O[C@@H](CN(C)C(=O)Nc2ccc(F)cc2)[C@H](C)CN([C@@H](C)CO)C3=O)n(C)n1`, the inhibition is -3.61%. `Cc1cccc(C)c1NC(=O)C(C)N(c1ccc(Cl)cc1)S(C)(=O)=O` (stereo unspecified): the inhibition was -20.7%.

For the compound `CN(CC(=O)Nc1ccc(Br)cc1)S(=O)(=O)c1ccc2ccccc2c1`, the inhibition is 11%. `CC(=O)Nc1nc2ccccc2s1`: the inhibition is -10.3%. On to `CC(C)NC(=O)Nc1ccc2c(c1)C(=O)N([C@H](C)CO)C[C@H](C)[C@@H](CN(C)CC1CCCCC1)OCCCC[C@@H](C)O2`, for which the inhibition is 0.663%. In the case of `O=C(Nn1cnc2ccccc2c1=O)c1ccccc1`, the inhibition is -19.3%.

Turning to `CCN(c1ccccc1)S(=O)(=O)c1ccc(C)cc1`, the inhibition is 12.9%. `CN(CC(=O)Nc1ccc(F)cc1)S(=O)(=O)c1ccccc1`: the inhibition is -37.2%. Consider `C[C@H]1CN([C@@H](C)CO)C(=O)Cc2cc(NC(=O)Nc3ccccc3)ccc2O[C@H]1CN(C)S(=O)(=O)c1cn(C)cn1`, for which the inhibition is -4.73%. As to `O=S(=O)(c1ccccc1)c1nc(-c2ccccc2F)oc1NCc1cccnc1`, the inhibition was -15.8%. Regarding `C=C1C[C@@]23CC[C@@H]4[C@](C)(CO)CCC[C@@]4(C)[C@@H]2CC[C@@H]1C3`, the inhibition is -32.7%. As to `C[C@@H]1CN([C@H](C)CO)C(=O)c2cc(NC(=O)Nc3ccccc3)ccc2O[C@@H]1CN(C)Cc1ccc(Cl)c(Cl)c1`, the inhibition was 34.3%. Consider `CCc1ccccc1NC(=O)Cn1cnc2scc(-c3ccc(OC)cc3)c2c1=O`, for which the inhibition was 27.3%.

For `C[C@@H]1CN([C@H](C)CO)C(=O)Cc2cc(NC(=O)CCCN(C)C)ccc2O[C@H]1CN(C)S(=O)(=O)c1cccs1`, the inhibition is -32%. As for `COc1cc(S(=O)(=O)NCCN2CCOCC2)ccc1Br`, the figure is 1.46%; as for `O=C(CSc1nccc(=O)[nH]1)Nc1cccc(Br)c1`, -6.51%; as for `Cc1noc(C)c1NC(=O)Nc1ccc2c(c1)C(=O)N([C@H](C)CO)C[C@H](C)[C@@H](CN(C)C(=O)Nc1ccc(C(F)(F)F)cc1)O2`, -13.6%.

For `COc1ccc(NC(=O)CN(C)S(=O)(=O)c2ccccc2)cc1OC`, the inhibition was -9.83%.

`C/C=C(\C)C(=O)OC(/C=C/C(O)C(C)O)C1C=CC(=O)O1` (stereo unspecified): the inhibition is -20%. Take `C[C@@H]1CN([C@@H](C)CO)C(=O)c2cccc(NC(=O)Nc3ccccc3)c2O[C@H]1CN(C)Cc1ccccc1`: the inhibition is 41.2%.

`C[C@@H]1CN([C@H](C)CO)C(=O)c2cccc(N(C)C)c2O[C@H]1CN(C)S(=O)(=O)c1cn(C)cn1`: the inhibition is 8.04%. For `C[C@H]1CN([C@@H](C)CO)C(=O)c2cccc(NC(=O)Nc3cccc4ccccc34)c2O[C@@H]1CN(C)C(=O)NC1CCCCC1`, the inhibition was 0.565%.

Turning to `C[C@H]1CN([C@@H](C)CO)C(=O)Cc2cc(NS(=O)(=O)c3cccs3)ccc2O[C@@H]1CN(C)S(=O)(=O)c1cn(C)cn1`, the inhibition was -7.83%. Turning to `C[C@H]1CN([C@@H](C)CO)C(=O)Cc2cc(NS(C)(=O)=O)ccc2O[C@@H]1CN(C)CC1CC1`, the inhibition is -11.8%. As for `Cc1ccc(C23CC4CC(CC(CN)(C4)C2)C3)cc1C`, the figure is 94.1% (active); as for `COc1ccc(C)cc1S(=O)(=O)N1CCCC(C(=O)Nc2ccccc2C(F)(F)F)C1` (stereo unspecified), 4.41%.

Broadly, the inhibition is the change of the read-out against control, counted positive when it falls.
